Calls of active or inactive are those of the source. How the source made its calls: active means hit-call score of the fitted dose curve at least 0.9, where 1 is the maximum; inactive means score below 0.9.

The nature of this test: CCTE_Harrill_HTTr_Viability_MCF7: CCTE's 6-hour Cell Viability Assessment for the High-Throughput Transcriptomics (HTTr) Platform, in MCF-7 cells cultured in DMEM + 10% fetal bovine serum, Harrill Lab (AID 2284010). The method in brief: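 Membrane integrity was scored by high-content imaging of propidium iodide dye exclusion after a 6 h exposure across an eight-point dilution series. Data were fitted bidirectionally relative to DMSO as negative control and baseline.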
On to `O=C(C(Cl)Cl)N1CCOC12CCCCC2`, for which the outcome was inactive.
For `NC(=O)N=NC(N)=O`, the outcome was inactive.
Consider `CC1(C)[C@H]2CC[C@]1(C)C(=O)C2`, for which the result was inactive.
For `Cc1cccc(N(C)C(=S)Oc2ccc3ccccc3c2)c1` the value was “inactive”; for `C=C(C)[C@H]1CC=C(C)CC1`, “inactive”; for `CC(=O)NS(=O)(=O)c1ccc(N)cc1`, “inactive”.
The entry for `C=C1C2CCC(C2)C1(C)C` (stereo not drawn) is “inactive”.
The entry for `O=c1[nH]c(=O)c2[nH]c(=O)[nH]c2[nH]1` is “inactive”; for `C#CC1(O)CC[C@H]2[C@@H]3CCC4=CCCC[C@@H]4[C@H]3CC[C@@]21C` (stereo partly drawn) it is “inactive”.
As for `O=C(/C=C/C=C/c1ccc2c(c1)OCO2)N1CCCCC1`, the outcome was inactive.
`CCCNC(=O)NS(=O)(=O)c1ccc(Cl)cc1`: the outcome was inactive.
The entry for `C1CN(SSN2CCOCC2)CCO1` is “inactive”; for `CC(=O)OCC(=O)[C@@]12N=C(C)O[C@@H]1C[C@H]1[C@@H]3CCC4=CC(=O)C=C[C@]4(C)[C@H]3[C@@H](O)C[C@@]12C` it is “inactive”.
For `O=C1CCCCCCCCCCC(=O)OCCO1` the value was “inactive”.
For `Cc1cnc(NC(=O)C2=C(O)c3ccccc3S(=O)(=O)N2C)s1` the value was “inactive”; for `CCCCC(CC)COC(=O)c1ccccc1` (stereo not drawn), “inactive”.
As to `CCCOC(=O)CCCCC(=O)OCCC`, the outcome was inactive.
For `Cc1ccccc1C`, the result was inactive.
For `CC(=O)OC(C)C` the value was “inactive”; for `CCC(=O)Oc1ccc(/C(CC)=C(\CC)c2ccc(OC(=O)CC)cc2)cc1`, “inactive”.
Regarding `CCCCOCCOC(=O)COc1nc(Cl)c(Cl)cc1Cl`, the result was inactive.
The entry for `CN(C)c1ccc(N=Nc2ccccc2C(=O)O)cc1` is “inactive”.
For `c1ccc(-c2ccccn2)nc1` the value was “inactive”; for `O=C(Nc1cccc(C(F)(F)F)c1)c1cc(Br)cc(Br)c1O`, “inactive”; for `C[C@]12CCC(=O)C=C1CC[C@@H]1[C@@H]2C(=O)C[C@@]2(C)[C@H]1CC[C@]2(O)C(=O)CO`, “inactive”.
The entry for `CCN(Cc1cccc(S(=O)(=O)O)c1)c1ccc(C(=C2C=CC(=[N+](CC)Cc3cccc(S(=O)(=O)[O-])c3)C=C2)c2ccccc2)cc1` is “inactive”; for `CC(=O)[C@@]1(O)CC[C@H]2[C@@H]3C[C@H](C)C4=CC(=O)C=C[C@]4(C)[C@@]3(F)[C@@H](O)C[C@@]21C` it is “inactive”; for `O=Cc1ccc(CO)o1` it is “inactive”.
As to `O=C1CCCC1`, the result was inactive.
In the case of `COC(=O)C1=C(C)NC(C)=C(C(=O)OCC(C)C)C1c1ccccc1[N+](=O)[O-]` (stereo not drawn), the result was inactive.
For the compound `O=c1c2ccccc2oc2ccccc12`, the outcome was inactive.
The entry for `C=CC(=O)NC(C)(C)CS(=O)(=O)O` is “inactive”.
The entry for `Cc1cc(C)c(C)cc1C` is “inactive”.
